Test results reported in PubChem BioAssay (NCATS).
Results filed as inconclusive are left out. Entries that show only a call come without a potency. Active and inactive are the calls of the source. Calls follow the shape of the dose curve; as a rule, active = well fitted inhibition curve with a large enough effect; inconclusive = small, poorly fitted or top-dose-only effect; inactive = no such curve, though single readings can be large or run the other way.

Target: Cytochrome P450 3A7 (Homo sapiens) (UniProt P24462)
Sequence (P24462 whole entry, looked up): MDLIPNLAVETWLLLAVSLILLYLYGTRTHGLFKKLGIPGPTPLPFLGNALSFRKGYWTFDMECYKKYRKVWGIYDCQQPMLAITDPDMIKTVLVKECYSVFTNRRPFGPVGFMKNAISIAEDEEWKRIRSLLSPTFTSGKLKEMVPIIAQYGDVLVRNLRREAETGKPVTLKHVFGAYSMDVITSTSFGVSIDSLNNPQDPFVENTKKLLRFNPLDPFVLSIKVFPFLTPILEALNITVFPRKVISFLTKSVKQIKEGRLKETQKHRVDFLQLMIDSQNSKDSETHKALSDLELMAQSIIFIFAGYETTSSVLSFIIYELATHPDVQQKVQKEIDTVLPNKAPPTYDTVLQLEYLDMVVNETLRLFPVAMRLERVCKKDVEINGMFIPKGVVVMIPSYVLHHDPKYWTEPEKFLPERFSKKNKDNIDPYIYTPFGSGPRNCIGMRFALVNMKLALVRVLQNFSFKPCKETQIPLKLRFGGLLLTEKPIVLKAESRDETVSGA
Test: Cytochrome P450 family 3 subfamily A member 7 (CYP3A7) small molecule antagonists: luciferase biochemical qHTS assay (AID 1963596); also: nearly all actives have a fitted effect of over 40% in size
Conditions: P450-Glo CYP3A7 enzyme luminescence, 1 h; series mostly up to 57.4 µM
Method in brief: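 In this luminescent screen, enzyme and proluciferin substrate meet test compound for 10 min before NADPH regeneration solution drives a 1 h room-temperature reaction; detection reagent halts turnover and luminescence is read 20 min later.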
Potency is read from the fitted curve at half-maximal effect.

Compound | Potency
NC(=O)OCC(O)COc1ccc(Cl)cc1 (stereo not given) | inactive
O=C(O)c1ccccc1NC(=O)N1CCC(c2ccccc2C(F)(F)F)CC1 | inactive
Cc1ccc(C)c(NC(=O)Cn2cc(C(=O)c3ccco3)c3ccccc32)c1 | inactive
CN[C@@H]1[C@@H](O)[C@@H](O[C@@H]2[C@@H](O)[C@H](O[C@H]3O[C@H]([C@@H](C)NC)CC[C@H]3N)[C@@H](N)C[C@H]2N)OC[C@]1(C)O | inactive
COc1cc(Cc2cnc(N)nc2N)c(C(C)C)cc1OC | inactive
Nc1nc(=O)n([C@@H]2CS[C@H](CO)O2)cc1F | inactive
Cc1ccc(CNC(=O)C2CCN(S(=O)(=O)c3c(C)noc3/C=C/c3ccccc3F)CC2)o1 | inactive
CCCc1ccc(C(=O)O)cc1 | inactive
Fc1ccc(-c2nc(-c3c(F)cccc3F)[nH]c2-c2ccncc2)cc1 | inactive
CCOc1ccc(-c2nn3ncccc3c2-c2ccc(S(C)(=O)=O)cc2)cc1 | inactive
COc1ccccc1Nc1nc(-c2ccccc2F)nc2ccccc12 | inactive
CO/N=C(\C(=O)N[C@@H]1C(=O)N2C(C(=O)O)=C(COC(C)=O)CS[C@H]12)c1csc(N)n1 | inactive
CN(C)c1ccc(C(=C2C=CC(=[N+](C)C)C=C2)c2c(O)c(S(=O)(=O)[O-])cc3cc(S(=O)(=O)O)ccc23)cc1 | inactive
CC(C)(C)NS(=O)(=O)c1cncc(-c2cc(F)c3nc(N)nn3c2)c1 | inactive
NS(=O)(=O)c1ccc(NC(=O)Nc2ccc(F)cc2)cc1 | inactive
Cc1cccc(NC(=O)Cn2c(=O)n(Cc3ccc(C(=O)NCc4ccc5c(c4)OCO5)cc3)c(=O)c3ccccc32)c1 | inactive
O=C(O)c1cc(C(F)(F)F)ccc1N1CC[C@H](OCc2ccccn2)C1 | inactive
O=C(c1ccc(OC(F)F)c(C#Cc2ccccn2)c1)N1Cc2cccnc2C1 | inactive
Clc1ccc2c(c1)C1=NCCN1c1c(-c3noc(C4CC4)n3)ncn1-2 | inactive
CCC(O)c1ccccc1 (stereo not given) | inactive

Compound | Potency
OCC=Cc1ccccc1 | inactive
COc1cc(F)c(C(C)C)cc1-c1ccc(C(F)(F)F)cc1CN1C(=O)OC(c2cc(C(F)(F)F)cc(C(F)(F)F)c2)C1C (stereo not given) | inactive
CCc1ccc(OCCn2c(C3CC(=O)N(Cc4ccc(F)cc4)C3)nc3ccccc32)cc1 (stereo not given) | inactive
Cc1ccc(C)c(Nc2nc3nonc3nc2Nc2cccc(C)c2C)c1 | inactive
COc1ccc(-n2[nH]c(=O)c3[nH]c4cc(Cl)ccc4c(=O)c3c2=O)c(C)c1 | inactive
CN1CCN(c2cc3c(cc2F)c(=O)c(C(=O)O)cn3-c2ccc(F)cc2)CC1 | inactive
Cc1c(O)cc2c(c1C)O[C@](C)(CCC[C@H](C)CCC[C@H](C)CCCC(C)C)CC2 | inactive
CC1(C#N)CCN(c2c(C(=O)N3CCN(S(C)(=O)=O)CC3)cnc3cc(F)c(F)cc23)CC1 | 14.1 µM (active)
O=C(O)[C@@H]1CSCN1 | inactive
CCOC(=O)C(CCc1ccccc1)NC1CCCN2CCCC(C(=O)O)N2C1=O (stereo not given) | inactive
COc1cccc(C(=O)NC(c2ccc(Cl)cc2)c2cc(Cl)c3cccnc3c2O)c1 (stereo not given) | inactive
O=C(CSc1nc(-c2ccc(F)cc2)nc2c1Cc1ccccc1O2)Nc1cccc(C(=O)O)c1 | inactive
Cc1ccc(C(=O)c2cn(CC(=O)Nc3ccc4c(c3)OCCO4)c3nc(C)ccc3c2=O)cc1 | inactive
COc1ccc(CNC(=O)c2nc(SCc3ccccc3F)ncc2Cl)cc1 | inactive
CCC[C@H](N[C@@H](C)C(=O)N1[C@H](C(=O)O)C[C@@H]2CCCC[C@@H]21)C(=O)OCC | inactive
CN(C)c1ccc(C2O[C@@H](c3ccccc3)C[C@H](c3ccccc3)O2)cc1 (stereo not given in full) | inactive
O=C(O)CCC(=O)C(=O)O | inactive
CCOC(=O)c1ccc(Nc2nc3nonc3nc2Nc2cccc(C)c2C)cc1 | inactive
CNc1ccc([N+](=O)[O-])cc1-n1cnc(-c2ccc(C(F)(F)F)cc2)c1 | inactive
CCOc1ccc(NC(=S)N2CCC(C(O)(c3ccccc3)c3ccccc3)CC2)cc1 | inactive
